# This is part of a sample that, as a whole, favours compounds with a hit. Of some 83,000 tested, about 20% had one in any assay.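 Cells were grown in 96-well plates and exposed to the test compound at a single concentration for 48 hours; results are reported as percent growth, with values below 10 considered active.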 A number with no mark means an inactive call. Activity calls are given as the source filed them.
# Test system: MDA-MB-468 breast
# Experiment: NCI-60 one-dose screen, 48 h (100 = growth as untreated, 0 = no growth, -100 = all killed)
# Settings: 10 µM unless noted
row,Structure (SMILES),growth
1,N#CCc1csc(Cc2ccccc2)n1,107%
2,O=c1[nH]n(-c2ccccc2)c(=O)cc1Cl,101%
3,CC/C=C\C[C@H](O)C/C=C1/C(=O)C(Cl)=C[C@@H]1C/C=C\CCCC(=O)O,41.1%
4,CC(=O)OCc1cc(-c2nc3ccccc3[nH]c2=O)nn1-c1ccc(Cl)cc1,89.3%
5,CC(C)(C)c1ccc(N2CSC(=S)N(c3ccc(C(C)(C)C)cc3)C2)cc1,111%
6,N=c1c2c(-c3ccccc3)c(-c3ccccc3)oc2ncn1NC(=O)c1cccnc1,105%
7,C=C(C)[C@@H]1C/C=C(/C=O)CC[C@@H]2O[C@@]2(C)CC/C=C(\C)CC1,118%
8,N#CC(Cc1cccc2ccccc12)c1cc2ccccc2[nH]1 (stereo not given),93.2%
9,C=CCNc1ccccc1,108%
10,COc1ccc(C(=O)C(C)C)c2ccccc12,102%
11,COc1ccc2c(c1)O/C(=C/c1ccc(OCC(=O)Nc3ccc(S(N)(=O)=O)cc3)cc1)C2=O,86.3%
12,COC(=O)[C@]12CC[C@@H](C)[C@H](C)[C@@H]1C1=CC[C@@H]3[C@@]4(C)C(C=O)=C[C@@](C)(COS(C)(=O)=O)C4[C@H](O)C[C@@]3(C)[C@]1(C)CC2 (stereo not given in full),-64.7% (active)
13,Oc1ccccc1/C=N/N=C/c1c(O)ccc2ccccc12,83.4%
14,O=C(Nc1ccc(Nc2ncnc3sc4c(c23)CCOC4)cc1)Nc1ccc(Cl)c(C(F)(F)F)c1,83.5%
15,CC(=O)C[n+]1ccc(C)cc1Sc1ccccc1C,82%

# From PubChem BioAssay (NCI)
